Bioassay records from PubChem BioAssay.
ABCB6 inh 2: blocks the human ABCB6 transporter; fluorescence ratio to DMSO, % at 10 µM; 360,000 tested, 0.19% active; K562-ABCB6 porphyrin accumulation, flow cytometry, 1 h; active compounds read low;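 active = fluorescence ratio to DMSO below 75%, the collection mean minus 3 SD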;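 also: signal is porphyrin accumulated inside mitochondria; 100% equals median channel fluorescence of DMSO control wells; lower ratio means ABCB6 inhibition with less porphyrin fluorescence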
Target sequence (Q9NP58 whole entry, looked up): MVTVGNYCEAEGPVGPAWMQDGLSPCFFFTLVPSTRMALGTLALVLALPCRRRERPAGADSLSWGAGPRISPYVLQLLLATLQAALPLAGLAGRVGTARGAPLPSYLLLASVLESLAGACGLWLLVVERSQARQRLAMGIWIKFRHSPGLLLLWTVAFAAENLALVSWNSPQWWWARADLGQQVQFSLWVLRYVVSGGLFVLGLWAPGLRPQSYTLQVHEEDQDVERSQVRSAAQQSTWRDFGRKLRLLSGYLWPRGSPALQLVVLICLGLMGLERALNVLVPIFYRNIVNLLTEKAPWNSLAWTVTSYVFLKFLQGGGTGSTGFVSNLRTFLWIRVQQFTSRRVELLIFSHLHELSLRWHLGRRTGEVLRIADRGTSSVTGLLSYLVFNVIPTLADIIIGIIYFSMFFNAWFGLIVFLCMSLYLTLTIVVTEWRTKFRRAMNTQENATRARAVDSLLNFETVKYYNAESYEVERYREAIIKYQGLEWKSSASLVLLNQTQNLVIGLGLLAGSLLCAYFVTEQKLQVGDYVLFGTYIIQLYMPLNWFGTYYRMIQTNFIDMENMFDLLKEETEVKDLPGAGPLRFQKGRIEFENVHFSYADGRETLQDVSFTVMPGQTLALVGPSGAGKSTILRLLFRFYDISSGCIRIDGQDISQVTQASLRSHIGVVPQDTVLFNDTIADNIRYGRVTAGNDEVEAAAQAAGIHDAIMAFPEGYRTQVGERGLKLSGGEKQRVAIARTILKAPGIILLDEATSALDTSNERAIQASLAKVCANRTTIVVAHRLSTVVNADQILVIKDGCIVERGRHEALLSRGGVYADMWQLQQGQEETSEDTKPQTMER
iPSC survival up: hiPSC single-cell survival enhancement. ATPlite luminescence; 100% = ROCK inhibitor wells, 0% = DMSO. survival enhancement, % at 20 µM. 360,000 tested, 0.044% active. AID 602274; in the data active = survival enhancement above about 18%;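 also: cells exposed to compounds for 16 hours before the ATP read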
GSIS activator: GLuc luminescence reporter in INS-1E cells, primary screen for activators of glucose-dependent secretion of insulin; INS-1E GLuc reporter insulin secretion, 2-3 h; activation, % at 16.6 µM; 370,000 tested, 0.61% active; AID 743287;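 active = lowest replicate activation of at least 40%, so every replicate reaches that level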;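 also: 0% = median of neutral control wells and 100% = median of IBMX positive control wells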
CendR NRP1 mod: modulators of CendR peptide binding to human neuropilin-1; O14786; FAM-RPARPAR peptide binding to NRP-1, fluorescence polarization; inhibition, % at 25 µM; 360,000 tested, 0.85% active; AID 602438;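 active = inhibition or corrected inhibition above about 18%, plus a signal ratio from 0.5 to 1.5, limit read from the data, passing the limit was not always enough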
ARNT TACC3 PPI: disrupts binding between human ARNT and TACC3 | AlphaScreen His-ARNT PAS-B/GST-TACC3 binding, luminescence; TACC3 fragment carries E629A point mutation | 390,000 tested, 0.66% active | AID 623870 | Q9Y6A5 | inhibition, % at 9.99 µM;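 active = mean inhibition of replicates at least 50% and at least half of replicates each reaching 50%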;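 also: 0% = complete ARNT plus TACC3 wells and 100% = ARNT alone without TACC3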
ARNT Alpha ctr: counter-screen for ARNT/TACC3 inhibitors: AlphaScreen artifacts. shares compounds with ARNT TACC3 PPI. His-ARNT PASB-GST AlphaScreen artifact counter-screen, luminescence. AC50, µM (doses to about 68 µM), inactives show at the highest dose activity change, negative = signal decrease. 1,200 tested, 50% active;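 active = every separate test run was called active for a drop in luminescence, with AC50 within twice the top valid dose, actives reach about 71 µM in these data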
* marks the source's active call; other numbers are inactive results; . = no result given; [ ] = dose if it differs, or a comment. Only some compounds are listed: those with a hit (about 1.8% of all), similar ones and a draw of the others.

SMILES	ABCB6 inh 2	iPSC survival up	GSIS activator	CendR NRP1 mod	ARNT TACC3 PPI	ARNT Alpha ctr
CC(=O)c1cccc(-c2ccc3c(=O)[nH]c(Nc4ccccc4)cc3c2)c1	106	-1	-19	-85	33*	-21%
O=C(Nc1cccc(S(=O)(=O)C(F)(F)F)c1)[C@H]1C[C@H](O)[C@@H](CO)O1	100	-1	8	-1	.	.
N#CC1=C(N)Oc2c(ccc3cccnc23)C1c1ccccc1 (centres undefined)	100	1	16	-2	57*	71µM*
Nc1cc2cccnc2cc1Cl	103	-2	14	-14	53*	-13%
COCC(=O)Nc1ccc2c(c1)OC[C@H](C)N(Cc1cccnc1)C[C@@H](C)[C@H](OC)CN(C)C2=O	.	.	-1	.	7	.
COc1ccc2c3c([nH]c2c1)[C@@H](CO)N(Cc1cccc(Cl)c1)CC31CN(C(C)=O)C1	.	.	16	.	.	.
Cc1ccc(C2=CSC3=NS(=O)(=O)CCN23)cc1	103	-2	6	-12	50*	-8%
Fc1ccc(-n2c(Cc3cccs3)n[nH]c2=S)cc1Cl	96	0	57	-5	-8	.
Cc1c(-c2ccccc2)nc(N)c(C#N)c1-c1cccnc1	100	0	36	14	-10	.
C/C=C/c1ccc([C@H]2[C@@H](CO)N(Cc3ccccn3)[C@@H]2CNC(=O)CC)cc1	.	.	5	.	23	.
CC1(C)SC2c3ccccc3C(=O)N2[C@@H]1C(=O)NC1CCCC1 (some centres undefined)	100	0	-5	8	-2	.
CCOc1ccc(Nc2ncnc(N)n2)cc1	97	0	20	0	2	.
Brc1ccc(OCc2nc(-c3ccccn3)n[nH]2)cc1	94	3	.	12	58*	22µM*
COc1ccc(C#Cc2c(-c3ccc(OC)cc3)oc3ccc(-c4ccc(OC)cc4)cc23)cc1	108	2	14	7	.	.
O=C(C1CCCC1)N1C[C@@H]2[C@H](c3ccccc31)[C@H](CO)N2C(=O)Cc1ccccn1	.	.	-19	.	51*	-12%[42 µM]
COc1ccc(C(C)=O)cc1COC(=O)c1ccc2c(c1)OCO2	97	0	34	-1	2	.
Cc1ccc(S(=O)(=O)N[C@@H]2CC[C@@H](CC(=O)N3CCc4ccccc4C3)O[C@@H]2CO)cc1	.	.	-5	.	-6	.
CCOc1ccc(Nc2nc(N)nc(CN(C)C3CCCCC3)n2)cc1	98	1	3	-3	63*	-10%
COc1ccccc1-c1ccc2c(c1)O[C@@H](CN(C)Cc1ccc3c(c1)OCO3)[C@@H](C)CN([C@H](C)CO)S2(=O)=O	.	.	-33	.	9	.
COc1ccc(C(=Cc2ccccc2)C(=O)O)cc1	96	2	.	0	4	.
Cc1ccccc1Oc1nc(-c2ccccn2)nc2ccccc12	87	0	10	-4	51*	-21%
Cc1ccc(C)c(NC(=O)CSc2cccc3cccnc23)c1	99	0	4	-10	-9	.
O=C(Nc1nc2ccccc2[nH]1)c1ccc(S(=O)(=O)N2CCOCC2)cc1	99	1	9	7	1	.
O=C(CSc1nc(-c2ccc(F)cc2)cc(C(F)(F)F)n1)NCCN1CCOCC1	105	-3	33	5	-2	.
C[C@H](CO)N1C[C@H](C)[C@@H](CN(C)S(C)(=O)=O)Oc2c(NC(=O)CCCN(C)C)cccc2C1=O	.	.	-14	.	.	.
COc1cc(NC(=O)C(=O)Nc2ccc3nc4n(c(=O)c3c2)CCCCC4)cc(OC)c1OC	97	0	1	-2	50*	-7%
CCOc1cc(CNCc2ccccn2)cc(Cl)c1OCC	105	0	12	-3	53*	-21%
O=C(N[C@H]1CC[C@H](CCn2cc(-c3ccccn3)nn2)O[C@H]1CO)c1ccncc1	.	.	-1	.	66*	39µM*
